In general, AC50 refers to the midpoint of the concentration-response curve, whichever way the signal moves.

A short description of test [1]: CCTE_Shafer_MEA_dev_per_burst_interspike_interval: CCTE's Neural Network Formation Assay for Burst Interspike Interval, Shafer Lab (AID 2284044).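 Note: potency for a decrease of within-burst interspike interval below DMSO level.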 In a few lines: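 Readout is the average time between spikes inside single-electrode bursts, taken as a well mean across bursting electrodes. Cortical neurons from rat developed networks on MEA plates under continuous 12-day exposure; recordings on days 5, 7, 9 and 12 were integrated by trapezoidal AUC.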

The nature of test [2]: CCTE_Shafer_MEA_dev_burst_duration_mean: CCTE's Neural Network Formation Assay for Mean Burst Duration, Shafer Lab (AID 2284045).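 Note: curve fitted for loss meaning shorter burst duration than DMSO.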 In a few lines:
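Read-out: average first-to-last-spike interval within single-electrode bursts, averaged over bursting electrodes per well, then summarised as area under the curve across days 5, 7, 9 and 12. Developing rat cortical networks were exposed from day 0.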

Test [3] is described as follows: CCTE_Shafer_MEA_dev_interburst_interval_mean: CCTE's Neural Network Formation Assay for Mean Interburst Interval, Shafer Lab (AID 2284046).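 Note: curve fitted for decrease in interburst interval relative to DMSO.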 In a few lines: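 Developing rat cortical networks on 48-well MEAs receive compound from the day of plating. Burst intervals from each active electrode are averaged per well, and AUC over the recording days is fitted in the negative direction against DMSO.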

Test [4] in a line: CCTE_Shafer_MEA_dev_inter_network_spike_interval_mean: CCTE's Neural Network Formation Assay for Mean Inter-network Spike Interval, Shafer Lab (AID 2284047).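 Note: potency for a decrease in mean inter-network spike interval below DMSO.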 In a few lines:
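Rat cortical cultures, 1.5 x 10^5 cells/well on 48-well MEA plates; continuous exposure days 0–12, medium and compound refreshed DIV 5, 9. Mean time between consecutive network-spike peaks; AUC across DIV 5/7/9/12; DMSO baseline, negative fitting direction.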

Test [5] in a line: CCTE_Shafer_MEA_dev_network_spike_number: CCTE's Neural Network Formation Assay for Number of Network Spikes, Shafer Lab (AID 2284048).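 Note: fit as a loss of signal meaning fewer network spikes than DMSO.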 In a few lines: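 Developing networks of primary rat cortical neurons are treated over 12 days starting at plating, with media and compound fully replaced on DIV 5 and 9. Network spike counts from four recording days are integrated as trapezoidal AUC.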

The nature of test [6]: CCTE_Shafer_MEA_dev_network_spike_peak: CCTE's Neural Network Formation Assay for Mean Number of Electrodes in Network Spike, Shafer Lab (AID 2284049).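 Note: fitted for loss of signal meaning fewer electrodes in network spikes than DMSO.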 In a few lines:
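Rat cortical primary culture, 1.5 x 10^5 cells/well, 48-well MEA (16 electrodes/well). Dosing day 0 through DIV 12, full media/compound exchange DIV 5, 9. AxIS adaptive spike detection; AUC over days 5/7/9/12; loss-of-signal vs DMSO.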

A short description of test [7]: CCTE_Shafer_MEA_dev_spike_duration_mean: CCTE's Neural Network Formation Assay for Mean Spike Duration, Shafer Lab (AID 2284051).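 Note: mean network spike duration pooled as area under curve over DIV 5 to 12 recordings; potency for a decrease in mean network spike duration versus DMSO.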 The essentials:
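Readout is the average length of network spikes, clustered firing across electrodes, summed over DIV 5, 7, 9 and 12 as area under the curve. Neurons from rat cortex developed networks on MEA plates under continuous 12-day exposure.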

Test [8] can be described thus: CCTE_Shafer_MEA_dev_network_spike_duration_std: CCTE's Neural Network Formation Assay for Standard Deviation of Network Spike Duration, Shafer Lab (AID 2284052).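 Note: area under curve of spike duration SD across recording days 5 to 12; hits are decreases in network spike duration SD versus DMSO vehicle.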 In a few lines:
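Read-out is the trapezoidal area-under-the-curve across recordings made on days 5, 7, 9 and 12, fitted in the negative direction against DMSO baseline. Neurons were primary rat cortical cells treated from day 0, with treatment renewed at each feed.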

Test [9] is described as follows: CCTE_Shafer_MEA_dev_per_network_spike_spike_number_mean: CCTE's Neural Network Formation Assay for Mean Number of Spikes in a Network Spike, Shafer Lab (AID 2284053).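 Note: fitted as decrease in spikes per network spike relative to DMSO.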 The essentials:
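Continuous twelve-day exposure of developing rat cortical networks grown over 16 microelectrodes per well; spontaneous firing is captured at four time points, and the per-network-spike spike number is integrated over development by trapezoidal AUC.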

A short description of test [10]: CCTE_Shafer_MEA_dev_per_network_spike_spike_percent: CCTE's Neural Network Formation Assay for Percent of Spikes in a Network Spike, Shafer Lab (AID 2284054). The essentials: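 Rat primary cortical cultures, 1.5 x 10^5 cells/well on MEA. Continuous compound exposure d0–12, medium/compound renewed DIV 5, 9. Network-spike spike % (0.05 s peak window), AUC over 4 recordings, DMSO baseline.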

The nature of test [11]: UKN5_HCS_SBAD2_cell_viability: Viability Assessment in the University of Konstanz (UKN) Leist Lab Neurite Outgrowth Assay in human iPSC-derived immature Dorsal Root Ganglia Neurons (UKN5) (AID 2284056). In a few lines: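 iPSC-derived immature peripheral neurons (SBAD2) seeded on Matrigel with CHIR99021, SU5402 and DAPT, dosed 1 h later for 24 h. Viability from Hoechst H-33342 and calcein-AM live staining, high-content imaging; bidirectional fit versus DMSO.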

A short description of test [12]: CCTE_Shafer_MEA_dev_LDH: CCTE's Lactate Dehydrogenase Assay for Cytotoxicity in the Neural Network Formation Assay, Shafer Lab (AID 2284068; active = hit-call score of the fitted dose curve at least 0.9, where 1 is the maximum;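 note: exposure for twelve days from plating with re-dosing on DIV 5 and 9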). The essentials: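 Cytotoxicity companion to network-formation recordings: rat cortical neurons received compound over 12 days of development, re-dosed at DIV 5 and 9 feeds. Viability was inferred from LDH enzyme activity relative to DMSO.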

Test [13] in a line: CCTE_Shafer_MEA_acute_AB: CCTE's Alamar Blue Assay for Cytotoxicity in the Neural Acute Assay, Shafer Lab (AID 2284069; active = hit-call score of the fitted dose curve at least 0.9, where 1 is the maximum;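 note: active compounds lower the viability signal compared with DMSO wells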). In a few lines: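 Metabolic activity in chemically exposed rat cortical neurons (MEA cultures, day 13/15 post-plating) measured via CellTiter Blue resazurin reduction, 544/590 nm fluorescence; fitted relative to DMSO, with signal loss indicating reduced viability.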
(Alamar Blue is a resazurin reagent that responds to reducing activity.)

The nature of test [14]: UKN5_HCS_SBAD2_neurite_outgrowth: University of Konstanz (UKN) Leist Lab Neurite Outgrowth Assay in human iPSC-derived immature Dorsal Root Ganglia Neurons (UKN5) (AID 2284070). Particulars: actives raise or lower the signal. In a few lines: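 Read-out: calcein-AM-stained neurite area by high-content imaging, Hoechst H-33342 for viability, after 24 h exposure of iPSC-derived immature dorsal root ganglia neurons. Activity fitted in both directions relative to DMSO baseline.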

Test [15] can be described thus: CCTE_Shafer_MEA_dev_AB: CCTE's Alamar Blue Assay for Cytotoxicity in the Neural Network Formation Assay, Shafer Lab (AID 2284083; active = hit-call score of the fitted dose curve at least 0.9, where 1 is the maximum;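 note: twelve days of exposure from plating with re-dosing on DIV 5 and 9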). The essentials:
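Fluorescent resazurin reduction serves as the viability read-out, with DMSO as negative control and baseline. Cells were primary rat cortical neurons grown on MEA plates and dosed from day 0 to day 12, treatment renewed on DIV 5 and 9.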

The nature of test [16]: CCTE_Shafer_MEA_acute_LDH: CCTE's Lactate Dehydrogenase Assay for Cytotoxicity in the Neural Acute Assay, Shafer Lab (AID 2284086; active = hit-call score of the fitted dose curve at least 0.9, where 1 is the maximum;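 note: active means LDH release rises above DMSO vehicle level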). The essentials:
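Rat cortical neurons cultured on microelectrode arrays; baseline 40-min recording, compound added, second 40-min recording; medium then sampled for released LDH (colorimetric kit, 490 nm). DMSO = negative control.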

Test [17] can be described thus: CCTE_Shafer_MEA_dev_mutual_information_norm: CCTE's Neural Network Formation Assay for Mutual Information Normalization, Shafer Lab (AID 2284091).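 Note: mutual information between electrodes summarised as area under curve across four recording days; potency is for a decrease in mutual information relative to DMSO.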 In a few lines:
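Developing rat cortical networks on 16-electrode MEA wells are treated throughout formation (DIV 0–12). Shared electrode information is recorded four times, converted to area-under-curve, and fitted for decreases against DMSO vehicle.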

Test [18] in a line: UKN4_HCS_LUHMES_neurite_outgrowth: University of Konstanz (UKN) Leist Lab Neurite Outgrowth Assay in human LUHMES cells (UKN4) (AID 2284206). Particulars: actives raise or lower the signal. In a few lines:
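Day 0 switch to differentiation medium; day 2 replate (30000 cells/well) without cAMP and GDNF; compounds added 30 min–2 h later. At 23.5 h, 30 min calcein-AM/H-33342 live stain, then imaging.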

Test [19] is described as follows: IUF_NPC1a_proliferation_area_72hr: Leibniz Research Institute for Environmental Medicine (IUF) 72-hour Neural Progenitor Cell Proliferation Area Assay (NPC1a) (AID 2284208). The essentials:
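hNPC spheres (human fetal cortex, GW 16-19), one per poly-Hema U-bottom well; EGF+FGF medium; dosed day 0, no re-dosing; 72 h, 37C, 5% CO2; phase-contrast sphere area; DMSO = baseline; minus-GF = positive ctrl.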

A short description of test [20]: IUF_NPC1_viability_72hr: Viability Assessment at 72 hours in the Leibniz Research Institute for Environmental Medicine (IUF) Neural Progenitor Cell Proliferation Assay (NPC1) (AID 2284209). The essentials:
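hNPC spheres, 1/well, EGF+FGF medium, 37C/5% CO2; dosed day 0, 72 h, no re-dosing. Resazurin reduction (alamar blue) fluorescence; DMSO = negative control/baseline; growth-factor-free wells as positive control.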

Test [21] in a line: CCTE_Mundy_HCI_Cortical_Synap_Neur_Matur_NeuriteSpotCountPerNeuriteLength: CCTE's Synaptogenesis and Neurite Maturation Assay in rat cortical cells for Neurite Spot Count per Neurite Length, Mundy Lab (AID 2284210). In a few lines:
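Primary rat cortical neurons, compound exposure DIV 7–12, 288.33 h endpoint. Hoechst, anti-MAP2 and anti-synaptophysin labelling; neurite-associated puncta per neurite length scored by automated imaging relative to DMSO controls.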

Test [22] in a line: CCTE_Mundy_HCI_Cortical_Synap_Neur_Matur_BPCount: CCTE's Synaptogenesis and Neurite Maturation Assay in rat cortical cells for Branch Point Count, Mundy Lab (AID 2284211). The essentials:
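Rat primary cortical cultures, AraC added DIV 5; chemicals dosed DIV 7 through DIV 12. Fixed cells stained for MAP2, synaptophysin and Hoechst; neurite branch points counted by automated high-content imaging, fitted relative to DMSO.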

Test [23] in a line: CCTE_Mundy_HCI_Cortical_NOG_NeuriteCount: CCTE's Neurite Outgrowth Assay in rat cortical cells for Neurite Count, Mundy Lab (AID 2284212).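 Note: cells fixed about two days after chemical exposure began.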 The essentials: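 Neurite number per cell from high-content imaging of betaIII-tubulin immunostaining, with Hoechst nuclear counterstain.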

Results filed as inconclusive are left out. Calls of active or inactive are those of the source. Rule for the calls, unless noted: active = hit-call score of the fitted dose curve at least 0.9, where 1 is the maximum; inactive = score below 0.9.

`[Cd+2].[Cl-].[Cl-]`: the AC50 in test [1] is 630 nM (active); in test [2], 387 nM (active); in test [3] it was 460 nM (active); in test [4], 14 nM (active); in [5] it was 299 nM (active); in test [6], 208 nM (active). The AC50 was 119 nM (active) in test [7]; 23.9 nM (active) in [8]; 260 nM (active) in test [9]; 585 nM (active) in [10]; 50000 nM (active) in test [11]; 1510 nM (active) in [12]. Further, the AC50 is 50000 nM (active) in test [14]; 1210 nM (active) in [15]; 178 nM (active) in test [17]; 6250 nM (active) in test [18]; 1380 nM (active) in test [22]; 13100 nM (active) in [23]. Moreover, the compound was classed as inactive in [13], in test [16], in [19], in [20] and in [21].

These data come from PubChem BioAssay (EPA / NIEHS).
